Assay in all cases: DAPPL (digital affinity profiling via proximity ligation, sequencing); 10 mM Tris-HCl pH 7.5, 50 mM NaCl, 1 mM DTT, 4% glycerol, room temperature, 30 min; GST-TFs on glutathione beads, 16-mer random dsDNA library, 0.1% formaldehyde crosslink after washing; high values mean tight binding
What all share (settings): protein: recombinant; tags: N-terminal GST; dsDNA, one strand shown

One assay addresses T1, ERF (Homo sapiens, UniProt P50548 1-548).
T1 sequence: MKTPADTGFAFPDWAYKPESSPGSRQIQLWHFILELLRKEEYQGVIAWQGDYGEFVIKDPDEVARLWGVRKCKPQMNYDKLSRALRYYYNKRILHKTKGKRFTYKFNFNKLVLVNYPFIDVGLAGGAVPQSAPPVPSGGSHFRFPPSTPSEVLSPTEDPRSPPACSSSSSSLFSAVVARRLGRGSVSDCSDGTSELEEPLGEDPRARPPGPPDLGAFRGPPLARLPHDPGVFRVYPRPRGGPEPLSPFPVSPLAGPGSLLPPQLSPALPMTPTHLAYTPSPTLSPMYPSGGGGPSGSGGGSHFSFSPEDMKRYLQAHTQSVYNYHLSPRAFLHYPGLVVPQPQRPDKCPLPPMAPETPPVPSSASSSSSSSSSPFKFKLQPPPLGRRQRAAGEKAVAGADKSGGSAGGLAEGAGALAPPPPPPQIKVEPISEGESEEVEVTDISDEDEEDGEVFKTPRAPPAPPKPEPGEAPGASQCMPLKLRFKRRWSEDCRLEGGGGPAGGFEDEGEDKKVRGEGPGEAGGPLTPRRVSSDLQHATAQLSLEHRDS
In outline:
(§1)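 Pools were built from human transcription factors expressed in yeast as GST fusions, captured on glutathione beads and DNA-barcoded, along with a tag-only sample. Incubation with 200 nmole of a 16-mer random double-stranded DNA library lasted 30 min at room temperature in Tris/NaCl/DTT/glycerol buffer, and was followed by washing, 0.1% formaldehyde crosslinking, proximity ligation, PCR amplification and Illumina NextSeq500 sequencing. Binding signal is the quotient of each hexamer's read frequency for a factor and its frequency for the tag-only sample.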

Another assay concerns the target T2, ETV3L (Homo sapiens, UniProt Q6ZN32 1-361).
T2 sequence: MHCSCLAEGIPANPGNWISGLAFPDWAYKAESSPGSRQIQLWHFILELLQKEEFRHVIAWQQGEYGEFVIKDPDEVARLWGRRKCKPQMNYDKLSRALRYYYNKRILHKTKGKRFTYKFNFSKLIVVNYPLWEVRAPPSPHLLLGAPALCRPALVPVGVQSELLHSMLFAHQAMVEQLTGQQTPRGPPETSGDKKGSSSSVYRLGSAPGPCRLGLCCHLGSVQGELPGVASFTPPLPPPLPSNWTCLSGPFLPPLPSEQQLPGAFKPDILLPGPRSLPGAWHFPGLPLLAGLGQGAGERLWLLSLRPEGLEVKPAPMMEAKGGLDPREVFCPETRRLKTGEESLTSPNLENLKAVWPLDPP
The essentials: as §1

For a further assay, the target named is T3, ETS2 (Homo sapiens, UniProt P15036 1-469).
T3 sequence: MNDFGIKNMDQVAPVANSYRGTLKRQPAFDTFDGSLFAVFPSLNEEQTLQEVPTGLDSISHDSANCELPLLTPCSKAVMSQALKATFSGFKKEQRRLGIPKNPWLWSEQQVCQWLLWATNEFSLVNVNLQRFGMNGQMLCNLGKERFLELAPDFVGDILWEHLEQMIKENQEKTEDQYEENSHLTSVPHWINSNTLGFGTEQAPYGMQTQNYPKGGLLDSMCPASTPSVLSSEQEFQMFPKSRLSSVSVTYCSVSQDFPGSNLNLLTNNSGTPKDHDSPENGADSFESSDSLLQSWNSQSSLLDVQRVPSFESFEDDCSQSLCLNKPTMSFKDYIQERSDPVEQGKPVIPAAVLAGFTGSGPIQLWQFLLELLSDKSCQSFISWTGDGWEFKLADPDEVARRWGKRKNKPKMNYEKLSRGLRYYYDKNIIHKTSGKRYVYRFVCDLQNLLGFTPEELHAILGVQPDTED
In outline: as §1

The target in another assay is T4, SPDEF (Homo sapiens, UniProt O95238 1-335).
T4 sequence: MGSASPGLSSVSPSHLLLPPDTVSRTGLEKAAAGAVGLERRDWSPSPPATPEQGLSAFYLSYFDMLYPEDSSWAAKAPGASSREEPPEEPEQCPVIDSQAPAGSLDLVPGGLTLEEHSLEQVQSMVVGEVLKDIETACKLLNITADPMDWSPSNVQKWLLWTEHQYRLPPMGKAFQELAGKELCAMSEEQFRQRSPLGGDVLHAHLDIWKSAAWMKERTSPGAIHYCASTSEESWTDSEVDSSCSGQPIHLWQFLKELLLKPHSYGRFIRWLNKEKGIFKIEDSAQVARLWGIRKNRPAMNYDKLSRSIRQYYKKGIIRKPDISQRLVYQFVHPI
In outline: as §1

The next assay has as its target T5, ETV7 (Homo sapiens, UniProt Q9Y603 1-341).
T5 sequence: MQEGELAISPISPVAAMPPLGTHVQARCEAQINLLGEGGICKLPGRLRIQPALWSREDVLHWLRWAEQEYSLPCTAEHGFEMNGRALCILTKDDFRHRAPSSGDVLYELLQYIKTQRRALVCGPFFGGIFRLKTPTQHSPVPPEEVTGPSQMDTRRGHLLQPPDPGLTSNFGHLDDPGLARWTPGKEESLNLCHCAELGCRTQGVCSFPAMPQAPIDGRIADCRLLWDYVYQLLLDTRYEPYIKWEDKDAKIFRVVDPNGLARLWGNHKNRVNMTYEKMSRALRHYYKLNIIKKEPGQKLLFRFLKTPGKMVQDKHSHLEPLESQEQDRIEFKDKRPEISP
In outline:
as §1

The target of a further assay is T6, ELF5 (Homo sapiens, UniProt Q9UKW6-2 1-255).
T6 sequence: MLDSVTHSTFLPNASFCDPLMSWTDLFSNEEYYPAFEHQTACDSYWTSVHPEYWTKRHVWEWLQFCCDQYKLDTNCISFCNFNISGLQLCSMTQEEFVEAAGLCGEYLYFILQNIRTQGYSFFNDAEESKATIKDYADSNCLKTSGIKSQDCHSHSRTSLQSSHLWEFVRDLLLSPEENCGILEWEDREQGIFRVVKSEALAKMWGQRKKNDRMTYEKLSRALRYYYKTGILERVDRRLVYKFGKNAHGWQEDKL
The essentials:
as §1

For the next assay, the target named is T7, ETV3 (Homo sapiens, UniProt P41162-2 1-143).
T7 sequence: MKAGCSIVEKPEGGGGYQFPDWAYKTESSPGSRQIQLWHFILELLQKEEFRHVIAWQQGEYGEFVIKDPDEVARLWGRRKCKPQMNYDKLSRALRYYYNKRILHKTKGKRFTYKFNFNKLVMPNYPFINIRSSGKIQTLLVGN
In outline: as §1

The next assay concerns the target ETV6 (Homo sapiens, UniProt P41212 1-452). The essentials: as §1

Chain of ETV6 (P41212 whole entry): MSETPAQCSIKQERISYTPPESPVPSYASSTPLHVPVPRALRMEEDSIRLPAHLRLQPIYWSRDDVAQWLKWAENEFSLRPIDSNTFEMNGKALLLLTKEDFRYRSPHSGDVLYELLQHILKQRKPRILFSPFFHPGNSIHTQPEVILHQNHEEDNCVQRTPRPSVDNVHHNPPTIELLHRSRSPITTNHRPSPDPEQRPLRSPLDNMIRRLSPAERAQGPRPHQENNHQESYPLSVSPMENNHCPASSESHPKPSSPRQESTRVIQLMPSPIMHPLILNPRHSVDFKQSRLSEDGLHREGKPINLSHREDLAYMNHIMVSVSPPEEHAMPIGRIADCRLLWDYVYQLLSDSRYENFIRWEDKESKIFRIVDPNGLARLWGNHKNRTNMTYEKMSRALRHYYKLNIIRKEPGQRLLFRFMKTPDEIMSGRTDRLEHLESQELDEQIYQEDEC

In the case of ACCAAC, the binding signal is 1.24 fold enrichment (6-mer frequency, TF over GST control) with ERF; 1.13 fold enrichment (6-mer frequency, TF over GST control) with ETV3L; 1.15 fold enrichment (6-mer frequency, TF over GST control) in the assay with ETS2; 1.22 fold enrichment (6-mer frequency, TF over GST control) with SPDEF; 1.13 fold enrichment (6-mer frequency, TF over GST control) with ETV7; 1.13 fold enrichment (6-mer frequency, TF over GST control) with ELF5. Moreover, the binding signal in the assay with ETV3 is 1.24 fold enrichment (6-mer frequency, TF over GST control); with ETV6, 1.2 fold enrichment (6-mer frequency, TF over GST control).

For TGAAAC, the binding signal with ERF is 1.17 fold enrichment (6-mer frequency, TF over GST control); with ETV3L, 1.17 fold enrichment (6-mer frequency, TF over GST control); with ETS2 it was 1.3 fold enrichment (6-mer frequency, TF over GST control); with SPDEF it was 1.28 fold enrichment (6-mer frequency, TF over GST control); with ETV7 it was 1.28 fold enrichment (6-mer frequency, TF over GST control); in the assay with ELF5, 1.15 fold enrichment (6-mer frequency, TF over GST control). The binding signal is 1.28 fold enrichment (6-mer frequency, TF over GST control) with ETV3 and 1.13 fold enrichment (6-mer frequency, TF over GST control) with ETV6.

With ATAGCA, the binding signal with ERF is 1.24 fold enrichment (6-mer frequency, TF over GST control); in the assay with ETV3L it was 1.19 fold enrichment (6-mer frequency, TF over GST control); with ETS2 it was 1.22 fold enrichment (6-mer frequency, TF over GST control); with SPDEF, 1.12 fold enrichment (6-mer frequency, TF over GST control); with ETV7, 1.06 fold enrichment (6-mer frequency, TF over GST control); in the assay with ELF5, 1.16 fold enrichment (6-mer frequency, TF over GST control). Moreover, the binding signal with ETV3 is 1.19 fold enrichment (6-mer frequency, TF over GST control); with ETV6, 1.18 fold enrichment (6-mer frequency, TF over GST control).

On to ATGCAC, for which the binding signal with ERF is 1.25 fold enrichment (6-mer frequency, TF over GST control); with ETV3L it was 1.28 fold enrichment (6-mer frequency, TF over GST control); in the assay with ETS2, 1.29 fold enrichment (6-mer frequency, TF over GST control); with SPDEF, 1.5 fold enrichment (6-mer frequency, TF over GST control); in the assay with ETV7 it was 1.3 fold enrichment (6-mer frequency, TF over GST control); in the assay with ELF5, 1.19 fold enrichment (6-mer frequency, TF over GST control). Besides, the binding signal with ETV3 was 1.31 fold enrichment (6-mer frequency, TF over GST control); with ETV6, 1.29 fold enrichment (6-mer frequency, TF over GST control).

Turning to ATTATC, the binding signal in the assay with ERF was 1.36 fold enrichment (6-mer frequency, TF over GST control); with ETV3L, 1.39 fold enrichment (6-mer frequency, TF over GST control); with ETS2, 1.29 fold enrichment (6-mer frequency, TF over GST control); with SPDEF, 1.34 fold enrichment (6-mer frequency, TF over GST control); with ETV7, 1.18 fold enrichment (6-mer frequency, TF over GST control); with ELF5, 1.31 fold enrichment (6-mer frequency, TF over GST control). Besides, the binding signal is 1.37 fold enrichment (6-mer frequency, TF over GST control) with ETV3 and 1.29 fold enrichment (6-mer frequency, TF over GST control) with ETV6.

Consider TTCGCG, for which the binding signal with ERF was 1.23 fold enrichment (6-mer frequency, TF over GST control); with ETV3L it was 1.15 fold enrichment (6-mer frequency, TF over GST control); with ETS2, 1.1 fold enrichment (6-mer frequency, TF over GST control); with SPDEF, 1.15 fold enrichment (6-mer frequency, TF over GST control); in the assay with ETV7 it was 1.08 fold enrichment (6-mer frequency, TF over GST control); in the assay with ELF5 it was 1.07 fold enrichment (6-mer frequency, TF over GST control). For the same sequence, the binding signal with ETV3 is 1.12 fold enrichment (6-mer frequency, TF over GST control); in the assay with ETV6 it was 1.17 fold enrichment (6-mer frequency, TF over GST control).

For the sequence TTAATC, the binding signal was 1.19 fold enrichment (6-mer frequency, TF over GST control) with ERF; 1.21 fold enrichment (6-mer frequency, TF over GST control) with ETV3L; 1.29 fold enrichment (6-mer frequency, TF over GST control) in the assay with ETS2; 1.26 fold enrichment (6-mer frequency, TF over GST control) with SPDEF; 1.1 fold enrichment (6-mer frequency, TF over GST control) in the assay with ETV7; 1.18 fold enrichment (6-mer frequency, TF over GST control) in the assay with ELF5. The binding signal in the assay with ETV3 was 1.24 fold enrichment (6-mer frequency, TF over GST control); with ETV6, 1.21 fold enrichment (6-mer frequency, TF over GST control).

As to AATGGG, the binding signal was 1.16 fold enrichment (6-mer frequency, TF over GST control) with ERF; 1.15 fold enrichment (6-mer frequency, TF over GST control) in the assay with ETV3L; 1.19 fold enrichment (6-mer frequency, TF over GST control) with ETS2; 1.12 fold enrichment (6-mer frequency, TF over GST control) with SPDEF; 1.2 fold enrichment (6-mer frequency, TF over GST control) with ETV7; 1.2 fold enrichment (6-mer frequency, TF over GST control) in the assay with ELF5. The binding signal with ETV3 is 1.19 fold enrichment (6-mer frequency, TF over GST control); with ETV6 it was 1.2 fold enrichment (6-mer frequency, TF over GST control).
